# Only some compounds are listed: those with a hit (about 4.2% of all), similar ones and a draw of the others.
# PLK1 PBD inh: qHTS for Inhibitors of PLK1-PDB (polo-like kinase 1 - polo-box domain): Primary Screen. Plk1 PBD binding of FITC phosphopeptide, fluorescence polarization. AID 720504, 2013. 360,000 tested, 2.8% active. Potency, µM, inactives show max response, negative = inhibition, most hits filed as inhibitors. Serine/threonine-protein kinase PLK1 (Homo sapiens), P53350; further: series mostly up to about 57 µM; nearly all actives have a fitted effect of over 65% in size
# Sfp inh: qHTS Assay for Inhibitors of Bacillus subtilis Sfp phosphopantetheinyl transferase (PPTase). Potency, µM, without a hit: largest response in the series, negative = inhibition, hits mostly inhibitors. Biochemical Sfp PPTase activity, qHTS. AID 1490, 2009. 310,000 tested, 3.5% active. 4'-phosphopantetheinyl transferase ffp (Bacillus subtilis), Q9F4F7;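 further: the enzyme is Sfp with the accession as filed and its product quenches rhodamine fluorescence; 0% = enzyme reaction without inhibitor and -100% = no enzyme wells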
#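 With Hepes-Na pH 7.6 buffer containing 10 mM MgCl2, Sfp (15 nM) modified BHQ-2-YbbR (12.5 uM) using rhodamine-CoA (5 uM). Two reads 30 minutes apart at 525/598 nm yielded each well's rate.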
# VDR inh: Inhibitors of the vitamin D receptor (VDR): qHTS | Vitamin D3 receptor (Homo sapiens), P11473 | VDR-SRC2-3 peptide fluorescence polarization, 2 h | Potency, µM, inactives show max response, negative = inhibition, most hits filed as inhibitors | 400,000 tested, 0.93% active | AID 504847, 2011
#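 Fluorescence polarization assay of small-molecule disruption of VDR binding to coregulator peptide SRC2-3. Compounds and controls pin-transferred, then read after 2 h incubation at ambient room temperature.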
# ALOX12 inh: Primary qHTS assay for inhibitors of human arachidonate 12S-lipoxygenase (ALOX12): Round 2; purified 12hLO, xylenol orange hydroperoxide absorbance; Polyunsaturated fatty acid lipoxygenase ALOX12 (Homo sapiens), P18054; 580,000 tested, 1.1% active; Potency, µM (doses to about 108 µM), inactives show at the top dose activity change, negative = inhibition, hits mostly inhibitors
# Target sequence (P18054 whole entry, looked up): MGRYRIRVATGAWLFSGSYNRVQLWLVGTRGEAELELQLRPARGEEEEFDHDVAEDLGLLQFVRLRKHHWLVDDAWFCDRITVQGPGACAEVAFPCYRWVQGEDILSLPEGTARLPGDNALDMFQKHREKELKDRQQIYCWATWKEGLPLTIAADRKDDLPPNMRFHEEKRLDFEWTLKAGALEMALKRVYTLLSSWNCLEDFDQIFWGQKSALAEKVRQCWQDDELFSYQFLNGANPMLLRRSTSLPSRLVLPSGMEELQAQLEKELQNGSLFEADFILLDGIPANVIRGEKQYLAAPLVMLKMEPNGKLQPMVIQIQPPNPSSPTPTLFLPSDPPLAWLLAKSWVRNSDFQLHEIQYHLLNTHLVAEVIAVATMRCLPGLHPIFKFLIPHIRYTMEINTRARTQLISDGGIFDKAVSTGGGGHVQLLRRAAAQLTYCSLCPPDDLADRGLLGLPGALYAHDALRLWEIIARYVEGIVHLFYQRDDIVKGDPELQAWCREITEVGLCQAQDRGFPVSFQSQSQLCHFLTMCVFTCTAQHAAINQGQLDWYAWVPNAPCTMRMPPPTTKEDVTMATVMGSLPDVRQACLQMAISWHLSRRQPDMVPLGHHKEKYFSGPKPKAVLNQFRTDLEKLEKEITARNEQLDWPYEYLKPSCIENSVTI
#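 Purified human 12hLO at 150 nM in 25 mM Hepes, 0.01% Triton X-100, pH 7.0, preincubated 15 min at room temperature with compound. Reaction started with 40 uM arachidonic acid, 30 min at room temperature. Hydroperoxide measured by Fe-xylenol orange, 573/405 nm absorbance ratio.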
# Numbers without * were called inactive; ? = inconclusive; nt = no result given; ! = not active in a repeat; [ ] = dose if it differs, or a comment. The call rests on the fitted dose curve; in most records, active means well fitted curve in the direction sought with a large enough effect; inconclusive means small, poorly fitted or top-dose-only effect, or another doubt; inactive means no such curve, though single readings can be large; an effect the other way counts as inactive or inconclusive. Unless noted, on the % scale 0 is the no-effect control and ±100 the full control effect; potency means the concentration at half of the fitted maximal effect.
SMILES,PLK1 PBD inh,Sfp inh,VDR inh,ALOX12 inh
S=C(NCCc1ccccc1)N/N=C/c1ccccc1Cl,-16%,-1%,2%,40µM*
COc1ccc(/C=C(\C#N)C(=O)c2cccn2C)cc1,-10%,-5%,-8%,0%
CC(=O)c1cccc(NC(=O)CCc2c(C)nc3c(c(C)nn3-c3ccccc3)c2C)c1,nt,nt,11%,-15%
O=C(O)C1CCCN(S(=O)(=O)c2ccc(Cl)s2)C1 (stereo not given),-3%,19%,-13%,-2%
O=C(c1cc(CC2(NCc3ccccc3Cl)COC2)no1)N1CCCCC1,nt,nt,nt,-14%[176 µM]
O=C(O)CCS(=O)(=O)c1cccc2cccnc12,-6%,12%,-5%,-6%
CN(Cc1ccc(F)cc1)C(=O)c1cccc(Cl)c1,nt,nt,nt,40%[176 µM]
Cc1ccc(C)c(-c2cc(C(=O)N3CCCC3c3nncn3C(C)C)[nH]n2)c1 (stereo not given),nt,nt,nt,-3%
CC1(C)CC(=O)C(Br)=C(O)C1,?,3%,-10%,-19%
CCOc1ccccc1C1CC(=O)NC2=C1C(=O)CC(C)(C)C2 (stereo not given),27µM*,14%,-2%,14%
CCOc1cc(-c2nn3cnnc3s2)cc(OCC)c1OCC,3.8µM*,11%,?,-7%
CC(=O)Oc1ccc2c(c1OC(C)=O)OCC1(O)Cc3c(cc(OC(C)=O)c(OC(C)=O)c3OC(C)=O)C21 (stereo not given),nt,-1%,-8%,nt
Cc1ccc(S(=O)(=O)n2ccc3c2CCCC3=O)cc1,27µM*,-1%,?,0%
COc1ccc(N2C(=O)C(Cl)=C(N(CCO)Cc3ccccc3)C2=O)cc1,-3%,-11%,6%,?
C=CCNC(=S)NNC(=O)c1ccc(=O)n(Cc2ccccc2)c1,-11%,14%,11%,-4%
O=C(CN(c1ccccn1)S(=O)(=O)c1ccccc1)Nc1ccccc1,-2%,21%,10%,-3%
Cc1ccc2c(c1)NC(=O)C(CC(=O)NCc1ccc(F)cc1)O2 (stereo not given),-15%,-11%,1%,362%
COC(=O)C1=C(C)N(Cc2ccc(Cl)cc2)C(=S)NC1c1ccc(Cl)cc1 (stereo not given),nt,nt,nt,32µM*
Cn1c(N)c(Br)c(-c2ccc(F)cc2)c(C#N)c1=O,-7%,3%,1%,43%
CC(C)(C)c1ccc(C(=O)Nn2c(CCC(=O)O)ccc2-c2cccs2)cc1,-11%,56µM*,-15%,-21%
Cc1ccc(Cl)cc1NC(=S)Nn1cnnc1,11µM*,11%,79µM*,?
CCn1c(SCC(=O)NC(=O)NCc2ccco2)nc2sc(C)c(C)c2c1=O,-9%,25µM*,8%,342%
N#Cc1c(NC(=O)c2ccc(Br)o2)n(-c2ccccc2)c2nc3ccccc3nc12,?,-7%,8.9µM*,?
O=C(O)/C=C/C(=O)Nc1ccccc1SC(F)(F)F,-29%,13µM*,-11%,?
Cc1ccc(CNC(=O)CSCc2cccc(F)c2)cc1,21µM*,12%,?,-7%
SMILES,PLK1 PBD inh,Sfp inh,VDR inh,ALOX12 inh
S=C(Nc1ccc(N2CCOCC2)cc1)Nc1ccc2nc(-c3ccco3)c(-c3ccco3)nc2c1,?,-30%,-18%,-4%
Cc1ccc(CN(C(=O)c2ccc([N+](=O)[O-])cc2)C2CCS(=O)(=O)C2)o1 (stereo not given),3.8µM*,10%,?,6%
CCOC(=O)C1=C(C)Nc2nc(=S)[nH]n2C1c1ccc(Cl)cc1 (stereo not given),24µM*,7.9µM*,79µM*,?
CCOc1ccc(CC(=O)OCN2C(=O)c3ccccc3C2=O)cc1,?,89µM*,3%,-6%
C=CCOc1ccc(/C=C2\SC(=S)N(NS(=O)(=O)c3ccccc3)C2=O)cc1,21µM*,-4%,?,?
C[C@@H]1CN([C@H](C)CO)S(=O)(=O)c2ccc(Br)cc2O[C@@H]1CN(C)C(=O)NC1CCCC1,-3%,nt,nt,1%
CCCCN(C)c1c(C)nc2ccc(C(=O)NCc3cccs3)cn12,-7%,nt,nt,-2%
O=C(Cc1ccc(Br)cc1)NCc1cccc(C(=O)Nc2ccccc2)c1,nt,nt,nt,1%
CCOc1cccc(C(=O)NNC(=O)C2C3C=CC(C3)C2C(=O)O)c1 (stereo not given),-13%,35µM*,11%,6%
CCn1c(CNC(=O)c2ccc(OC)cc2)nnc1SCC(=O)Nc1cc(C)ccc1C,nt,nt,2%,-22%
CC(=O)c1c(N2CCN(c3ccccn3)CC2)nc(=S)n(-c2ccccc2)c1C,-13%,18%,4%,?
CCOC(=O)/C(C#N)=C\c1ccc(N)cc1,nt,nt,nt,49%
Cc1cc(C)c2nc(NNC(=O)c3cc(=O)c4ccccc4o3)sc2c1,-26%,18µM*,40µM*,?
CC1CCN(c2ccccc2NC(=S)NC(=O)c2cccs2)CC1,-3%,12%,-1%,32µM*
Fc1ccccc1Nc1nc2c(s1)CCc1ccccc1-2,nt,3.2µM*,nt,nt
Oc1ccccc1-c1nnc(COc2ccccc2)o1,-10%,4%,8%,3%[57.4 µM]
Cc1ccc(Sc2c(C)nn(-c3ccccc3)c2OC(=O)CC(C)C)cc1,nt,nt,79µM*,?
CCC/C(=N/NC(=O)c1nnn(-c2nonc2N)c1CN1CCCCC1)c1ccccc1,27µM*,nt,-25%,1%
Nc1nccnc1C(=O)NCc1ccc(Cl)s1,nt,nt,nt,5%
CC(/C=C1\SC(=S)N(C(C(=O)O)C(C)C)C1=O)=C\c1ccccc1 (stereo not given),24µM*,?,?,?
CC(C)c1nnc(SCC(=O)NCCC2=CCCCC2)n1N,11µM*,?,89µM*,?
COc1ccc(/C=C2\SC(N)=NC2=O)cc1Cl,0%,-29%,10%,12%
O=C1NCc2ccccc2CC12CCN(Cc1ccc(O)cc1)C2 (stereo not given),nt,nt,nt,2%
COc1ccc(NC(=S)N(CCN(C)C)C(C)c2ccco2)cc1Cl (stereo not given),24µM*,-11%,-22%,-3%
O=C(NCC(c1ccco1)N1CCc2ccccc2C1)c1ccc(Br)cc1 (stereo not given),-3%,nt,-8%,11µM*
CCC(C)C(Nc1ncnc2scc(-c3ccccc3)c12)C(=O)O (stereo not given),-8%,23%,-3%,6%
COc1ccc(C(=O)N2C[C@@H]3C[C@H](C2)c2c(/C=C/c4ccc(Cl)cc4)ccc(=O)n2C3)cc1,nt,nt,nt,-3%
CCN(CC)CCCN(C(=O)Cn1nnc(-c2ccc(OC)c(OC)c2)n1)C(C(=O)NC(C)(C)C)c1ccc(F)cc1 (stereo not given),-12%,10%,-18%,?
COc1cccc(OCCn2cc(C(=O)c3ccco3)c3ccccc32)c1,1%,5%,1%,2%

# Compound activity: PubChem, National Center for Advancing Translational Sciences (NCATS)
